ChEMBL document CHEMBL4888484, “Replenishing the malaria drug discovery pipeline: Screening and hit evaluation of the MMV Hit Generation Library 1 (HGL1) against asexual blood stage Plasmodium falciparum ,using a nano luciferase reporter read-out” (2022)
“And” between values parts separate entries of the source, which are not always exact repeats. Equal entries are not always repeated. In all, about 150,000 compounds went through this assay and about 540 (0.36%) showed an effect of 50% or more. This excerpt belongs to a sample that is enriched for strong results.

Test system: Plasmodium falciparum
Test: Primary screen in NF54 nanoGlo assay, in single point, at 2uM, 72h; a lower Z score goes with more inhibition
Type: functional, Erythrocyte
Conditions: timepoint 72 hour

| Structure (SMILES) | % Inhibition [%] | Z score | % Inhibition (2 µM) |
| --- | --- | --- | --- |
| Cc1ccc(-c2cccc(C(=O)NCC3CCOCC3)c2)c(C)n1 | -2 | 0.22 | – |
| CCc1nnc(-c2[nH]c(C)c(S(=O)(=O)Nc3cccc(Cl)c3)c2C)o1 | -5 | 0.66 | – |
| O=C(Nc1cccc(CNc2nc3ccccc3o2)c1)c1ccccn1 | -13 | 1.61 | – |
| Cn1cccc1CN[C@H]1CCOc2ccc(F)cc21 | -10 | 1.36 | – |
| CC(NCC1COC(C)(C)O1)c1cc(Cl)c(N)c(Cl)c1 (stereo not drawn) | 2 | -0.28 | – |
| CNc1cccc(C(=O)Nc2nncs2)n1 | -13 | 1.62 | – |
| CCCc1nnsc1C(=O)N1CCc2nc(NC(=O)OCC)sc2C1 | -5 | 1.08 | – |
| CCN(CC(=O)N1CCCNC(=O)[C@@H]1C)c1ccccc1 | -10 | 1.27 | – |
| CCn1cc(-c2nc(-c3ccccc3C)no2)c(=O)c2cc(F)c(N3CCOCC3)cc21 | 40 | -3.29 | – |
| C[C@@]1(C(=O)NCc2ccccc2)Cn2nc(-c3ccccc3)cc2C(=O)N1C1CC1 | 9 | -1.39 | – |
| CC[C@H]1CN(Cc2cccn2-c2nccs2)CCN1C | -2 | 0.41 | – |
| CC1(C)CN(Cc2nnc(C3CC3)o2)CCN1Cc1ccccc1 | -3 | 0.43 | – |
| Cc1cccnc1[C@H](C)NC(=O)CNC(=O)N(C)C | -9 | 1.68 | – |
| Cc1c([C@H](C)NCc2cncnc2)oc2ccccc12 | -15 | 1.68 | – |
| CCNC(=O)O[C@@H]1CC[C@]2(C)C(CC[C@@H](O)[C@H]2CC(=O)NCc2cccs2)[C@]1(C)CO (stereo partly drawn) | -4 | 0.6 | – |
| Nc1c2c(-c3ccc(F)cc3)nc(NCCN3CCCCC3)nc2nn1-c1ccc(Cl)cc1 | -19 | 1.69 | – |
| Cc1nn(C)cc1-c1nn(-c2nc(C3CC3)cc(C(F)(F)F)n2)c(-c2cn(C)nc2C)c1C | 46 | 0.79 | – |
| Cc1c(C(c2c(C)n(C)n(-c3ccccc3)c2=O)c2c[nH]c3ccccc23)c(=O)n(-c2ccccc2)n1C | -6 | 0.93 | – |
| O=C(CCc1conc1-c1cccc(F)c1)NC1CC1 | -8 | 1.59 | – |
| CCCc1nc(NC[C@H]2CC[C@H](CO)CC2)no1 | -12 | 1.18 | – |
| CO[C@H]1CN(C2CCN(C(=O)CCc3c[nH]c4ccccc34)CC2)C12CCOCC2 | -2 | 0.27 | – |

| Structure (SMILES) | % Inhibition [%] | Z score | % Inhibition (2 µM) |
| --- | --- | --- | --- |
| C[n+]1cnc(-c2ccccc2)cc1-c1ccccc1 | 1 | -0.07 | – |
| COc1cccc(-c2nc(C)c(C(=O)Nc3n[nH]c(CC(C)C)n3)s2)c1 | – | – | 82% and 77% |
| COc1ccc(Nc2nc(N3CCCC3)nc3c2cnn3C)cc1Cl | 27 | -3.01 | – |
| CN(Cc1cc2cc(F)ccc2[nH]1)Cc1ccnn1C | -9 | 1.38 | – |
| C[C@@H](C1CC1)N(C1CC1)S(=O)(=O)c1ccc(F)cc1F | 84 | -10.78 | – |
| CCc1c2c(=O)n(-c3nc4ccccc4s3)[nH]c2cc(=O)n1CCCN1CCOCC1 | 81 | -10.48 | – |
| Cc1nc2ccccn2c(=O)c1CCN[C@@H](C)c1cccc(-n2cccn2)c1 | 0 | 0.05 | – |
| Cn1c(C(=O)N2CC[C@H](N)C2)ccc1-c1cccc(Br)c1 | 50 | -7.09 | – |
| CCNc1nc(C)cc(NCCNC(=O)c2cccc(Cl)c2)n1 | 23 | -3.44 | – |
| Cc1cnc(C(=O)NC2CCCCCCC2)cn1 | 18 | -2.33 | – |
| CCOc1cccc(CN2CCC(C)(c3noc(C4CCOCC4)n3)CC2)c1 | -13 | 1.51 | – |
| CCN1CCN(c2c(CN(C(=O)NC3CCCCC3)C(C)C)c(C)nn2-c2cccc(F)c2)CC1 | -10 | 1.04 | – |
| Cc1cc(NC(=O)c2ccc3c(c2)C(=O)N(C[C@H]2CCCO2)C3=O)no1 | -8 | 1.45 | – |
| COc1ccc(CCNC(=O)c2cc3c(=O)[nH]c(C)cn3n2)cc1OC | 61 | -7.83 | – |
| CC1CCN(c2nccnc2Oc2ccc(C(=O)NCc3ccccc3Cl)cc2)CC1 | 67 | -10.64 | – |
| CN(C)c1ccc(NC(=O)CCCc2ccc3[nH]c(=O)[nH]c3c2)nc1 | 0 | 0.04 | – |
| c1ccc2oc(-c3nc(C4CC4)n[nH]3)cc2c1 | -12 | 1.37 | – |
| COc1cccc(C(=O)N(Cc2ccc(C)cc2)c2cccc(CC(=O)N[C@@H](C)c3ccccc3)c2)c1 | -8 | 1.49 | – |
| O=C(c1ccc(O)cc1)N1CCN(Cc2ccccn2)[C@@H]2CS(=O)(=O)C[C@@H]21 | 3 | -0.42 | – |
| C[C@H]1CN=C2C=C(N3CCN(C(=O)Nc4ccccc4C(F)(F)F)CC3)N=CN21 | -11 | 1.77 | – |
| COC[C@H]1CCCCN1C(=O)c1ccnc(C2CCCC2)n1 | 7 | -1.03 | – |

| Structure (SMILES) | % Inhibition [%] | Z score | % Inhibition (2 µM) |
| --- | --- | --- | --- |
| COc1ccc(CC(=O)Nc2cc(C)n(-c3cccc(Cl)c3)n2)cc1 | 80 | -8.55 | – |
| CC1(C#N)CCN(Cc2cc(C(C)(C)C)[nH]n2)CC1 | 4 | -0.56 | – |
| CCOC1CC(NCc2c[nH]nc2-c2cccnc2)C12CCC2 (stereo not drawn) | -10 | 1.18 | – |
| COc1cn(CC(=O)NC2CCN(Cc3ccccc3)CC2)c(CN2CCOCC2)cc1=O | 7 | -0.83 | – |
| O=C(NCCc1nc2ccccc2[nH]1)C(F)(F)c1ccc(F)cc1 | 4 | -0.36 | – |
| CCC(=O)N1CCC(NCc2csc3ccccc23)C(CC)C1 (stereo not drawn) | -13 | 1.94 | – |
| Cc1ccsc1-c1nccn1CCNC(=O)c1ccc(F)cc1 | -3 | 0.58 | – |
| Oc1ccccc1CCN[C@H]1CCc2ccc(F)cc21 | 98 | -18.88 | – |
| COc1cccc(NC(=O)c2cc(C(=O)Nc3cccc(OC)c3)cc(N3C(=O)c4ccccc4C3=O)c2)c1 | 18 | -2.84 | – |
| O=C(c1cccc(-n2cnnn2)c1)N1CCN(C(c2ccccc2)c2ccccc2)CC1 | 10 | -1.28 | – |
| CCc1cccc(NC(=O)Cn2ccc3ccc(-c4nnc(C)o4)cc32)c1 | 78 | -9.29 | – |
| CC1(C)COc2ccc(C(=O)N3CC[C@H](O)C3(C)C)cc21 | 19 | -2.22 | – |
| Cc1ccc(-c2n[nH]c3c2cnc2ccc(C)cc23)cc1 | -5 | 0.82 | – |
| Cc1ccc(NC(=O)Cc2nnc(-c3cnccn3)o2)c(Cl)c1 | -12 | 1.25 | – |
| COc1ccc(-c2cc3nc(C)cc(N4CCC(C(=O)NCc5ccccc5)CC4)n3n2)cc1 | 4 | -0.42 | – |
| CC[C@H](C)NC(=O)COc1ccc(Cl)cc1C(N)=O | -8 | 0.84 | – |
| COCC(=O)Nc1cc(C)nn1-c1nc2c(c(=O)[nH]1)CCC2 | 1 | -0.17 | – |
| CC[C@@H](c1ccccn1)n1cc(-c2cc(CN(C)C)cs2)nn1 | -6 | 0.72 | – |
| COCC(=O)Nc1cc(C2CC2)nn1-c1nc(C)cc(=O)[nH]1 | 4 | -0.78 | – |
| Cc1nc(-n2cnnc2)ccc1-c1cc(O)cc(CC[C@H]2CCCCN2)c1 | -7 | 0.8 | – |
| CC(=O)Nc1c(-c2ccc(F)cc2)c(C)nn1-c1ccc(C(=O)Nc2nc(C)cs2)cc1 | -1 | 0.19 | – |

| Structure (SMILES) | % Inhibition [%] | Z score | % Inhibition (2 µM) |
| --- | --- | --- | --- |
| CN(C)c1nc(N)cc(-c2cccc3cccnc23)n1 | 57 | -7.96 | – |
| O=C(NC1CCCCC1)c1nn(-c2ccc(F)cc2)c2ccccc2c1=O | -15 | 2.13 | – |
| Cn1nc(C2CCCC2)cc1NC(=O)c1ccc(OCC(=O)O)cc1 | 1 | -0.23 | – |
| Cc1c(C)c2ccc(NC(=O)c3cc4ccccc4o3)cc2[nH]c1=O | 93 | -7.22 | – |
| CCC1([C@@](O)(C#CCN2CCCCCC2)c2ccccc2)CCCC1 | -16 | 1.41 | – |
| Cc1cc(C)nc(O[C@H]2CCCN(C(=O)c3cccn(C)c3=O)C2)n1 | -2 | 0.22 | – |
| Cc1cc(C)c2nc(C)cc(Nc3ccc(O)cc3)c2c1 | 85 | -12.86 | – |
| CN(C)c1ccc(NC(=O)C2(N(Cc3ccccc3)C(=O)Cn3nnc4ccccc43)CCCCC2)cc1 | 51 | 0.77 | – |
| COC[C@@H]1[C@H](C(=O)Nc2cc(OC)ccc2OC)CCC(=O)N1C | -12 | 1.42 | – |
| CCCCNC(=O)c1ccc(CN2C(=O)CCn3nccc32)cc1 | 18 | -2.08 | – |
| Cn1c(COc2ccccc2C(N)=O)nnc1-c1ccc(Cl)cc1 | 3 | -0.35 | – |
| Cc1nc[nH]c1CN(Cc1c(C)nn(C)c1C)C(C)C | -7 | 0.99 | – |
| FC(F)(F)c1cccc(-c2cc(-c3csc(-c4ccccc4)n3)on2)c1 | 1 | -0.12 | – |
| Cc1c(F)cccc1-c1ccc(CNc2cccc(CN3CCC(O)CC3)c2)o1 | 8 | -0.88 | – |
| NS(=O)(=O)c1ccc(CCNc2nc(-c3ccccc3)nc3ccccc23)cc1 | 39 | 0.27 | – |
| O=C(COc1ccc(Cl)cc1)N1CC[C@H](Oc2ccc3ccccc3n2)C1 | -18 | 3.35 | – |
| COc1ccc(S(=O)(=O)c2c(N)n(Cc3ccc(C)cc3)c3nc4ccccc4nc23)cc1 | -6 | 0.56 | – |
| CN1CC2(CCN(C(=O)c3ccccc3O)CC2)C[C@@H](c2ccccc2)C1=O | -14 | 1.81 | – |
| CC(=O)N[C@H]1CCN(S(=O)(=O)c2sccc2Cl)C1 | 0 | -0.08 | – |
